Reference: PubChem BioAssay (NCATS)
Values without a mark were called inactive. Results filed as inconclusive are left out. Activity calls are given as the source filed them. Unless noted, calls follow the shape of the dose curve; as a rule, active = well fitted curve in either direction with a large enough effect (not every such curve was filed as active); inconclusive = small, poorly fitted or top-dose-only effect, or another doubt; inactive = flat fitted curve, though single readings scatter.

Tests used:
[1] = target: Lysosomal acid glucosylceramidase (Homo sapiens) (UniProt P04062); assay: Glucocerebrosidase-p2 (AID 348; in the data active = potency below about 10 µM; also: potency is read from the fitted curve at half-maximal effect); conditions: purified GBA, blue fluorogenic substrate, 40 min
Method in brief: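 Compounds titrated from 0.6 nM upwards against 0.2 nM enzyme in pH 5.9 citric acid/KH2PO4, taurocholate, tween-20; blue fluorogenic substrate 80 uM, 40 min room temperature, stopped and read Ex 365/Em 440 for AC50.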

[2] = AP1 Signaling Pathway (AID 357); conditions: ME-180 AP-1-bla reporter, EGF-induced, beta-lactamase ratio, 5 h; at 7.69 µM (top of the series) unless noted;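 also: ME-180 reporter cells stimulated with EGF at its EC50 level; % is scaled to controls: 0 for no effect and ±100 for the full control effect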
Method in brief: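 Cells are seeded overnight, exposed to compound titrations and an EC50 level of EGF for 5 hours at 37 °C, then loaded with CCF4 dye for 2.5 hours. Beta-lactamase activity under the AP-1 element is read as a blue/green ratio.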

[3] = target: Cytochrome P450 1A2 (Homo sapiens) (UniProt P05177); assay: p450-cyp1a2 (AID 410; calls by dose curve; also: potency is read from the fitted curve at half-maximal effect;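 as to activity change, negative = inhibition: -100% = full effect of reference inhibitor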); conditions: recombinant CYP1A2, luciferin-ME demethylation, luminescence; series mostly up to 11.4 µM
Method in brief: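 20nM CYP1A2 with 100uM Luciferin-ME (at Km) in 100mM KPO4; compound preincubated 10 min, NADPH regeneration added, 60 min at room temperature. Luciferin quantified by luminescence after detection reagent; normalized to 57 uM furafylline.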

[4] = NFAT Signaling Pathway (AID 444); conditions: Jurkat NFAT-bla M1, carbachol, beta-lactamase ratio, 5 h; at 7.69 µM (top of the series) unless noted;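 also: carbachol stimulus at about its EC50 of 1 µM final; % is scaled to controls: 0 for no effect and ±100 for the full control effect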
Method in brief: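 Read-out: CCF4 FRET ratio (460 nm/530 nm) after 1 h RT dye loading, used for %activity and AC50 from titration series. Cells: Jurkat NFAT-β-lactamase/M1 line, treated with compound plus 1 uM carbachol for 5 h, 37 °C.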

[5] = Stat Signaling Pathway (AID 446); conditions: ME-180 SIE beta-lactamase reporter, IL-6 stimulated, 5 h; at 7.69 µM (top of the series) unless noted;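 also: ME-180 cervical cancer cells given 40 pM IL-6 alongside compound; SIE-controlled beta-lactamase reporter measured as 460/530 nm FRET emission ratio; % is scaled to controls: 0 for no effect and ±100 for the full control effect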
Method in brief: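 Screening format detects activators and inhibitors alike: ME-180 SIE-bla cells stimulated at 40 pM IL-6 for 5 hrs with compound, then dual-emission beta-lactamase read at 405 nm excitation.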

[6] = target: Glucocorticoid receptor (Homo sapiens) (UniProt P04150); assay: GR-GFP Redistribution (AID 450;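 active = compounds whose dose series gives a full or clear partial fitted curve of increased nuclear translocation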; also: potency is read from the fitted curve at half-maximal effect); conditions: U2OS GR-GFP nuclear translocation, laser cytometry, 2 h
[7] = target: Glucocorticoid receptor (Homo sapiens) (UniProt P04150); assay: GR-EFC Redistribution (AID 451; calls by dose curve; also: potency is read from the fitted curve at half-maximal effect); conditions: CHO-K1 GR-EFC translocation, beta-gal luminescence, 2 h
Method in brief: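 Translocation of GR-ED fusion to nuclear EA restores b-gal, read by luminescence after 1 h room-temperature detection. Engineered CHO-K1 biosensor cells, 1,000/well, exposed 2 h at 37 C to titrations up to 46 uM final.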

[8] = target: Mitogen-activated protein kinase 10 (Mus musculus) (UniProt Q61831); assay: JNK3 AlphaScreen Assay (AID 530); conditions: JNK3 lysate, c-Jun phosphorylation; series mostly up to 11.4 µM;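 also: kinase came from lysate of stimulated human HepG2 cells; signal reports phosphorylation of biotinylated GST-cJun 1-79 at Ser73 with 10 µM ATP; % is scaled to controls: 0 for no effect and ±100 for the full control effect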
Method in brief: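 Compound titrations were preincubated 15 minutes at room temperature with substrate, antibody and pre-activated JNK3-containing HepG2 lysate. Reactions were started with 10 uM ATP and stopped with EDTA-containing bead buffer for AlphaScreen detection.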

[9] = target: 3',5'-cyclic-AMP phosphodiesterase 4B (Homo sapiens) (UniProt Q07343); assay: qHTS Assay for Inhibitors of PDE-IV (AID 607; active = well fitted activation curve with a large enough effect in the main read-out, with a control signal flat, not every such curve was filed as active; also: % of control where 0% means no effect); conditions: HEK293 ACTOne CNG channel cells, membrane potential fluorescence; series mostly up to 22.9 µM
Method in brief: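 The readout is membrane depolarisation from a cAMP-sensing CNG channel, detected with a potential dye at ex 535/em 590. Cells were HEK293-derived (endogenous PDE-IV) at 1000 cells/well, titrated up to 22.9 uM final.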

[10] = target: Cytochrome P450 3A4 (Homo sapiens) (UniProt P08684); assay: qHTS Assay for Activators of Cytochrome P450 3A4 (AID 885; active = well fitted curve in the direction sought with a large enough effect; an effect the other way counts as inactive or inconclusive; also: nearly all actives have a fitted effect of over 65% in size); conditions: recombinant CYP3A4, Luciferin-PPXE luminescence, 60 min; series mostly up to 11.4 µM
Method in brief: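 Steps: enzyme/substrate mix dispensed; compound added, 10 min RT; NADPH regeneration solution added, 60 min RT; luciferin detection buffer stops reaction; 20 min later luminescence measured.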

[11] = target: Cytochrome P450 2D6 (Homo sapiens) (UniProt P10635); assay: qHTS Assay for Inhibitors and Substrates of Cytochrome P450 2D6 (AID 891; active = well fitted curve in the direction sought with a large enough effect; an effect the other way counts as inactive or inconclusive; also: potency is read from the fitted curve at half-maximal effect; nearly all actives have a fitted effect of over 60% in size); conditions: recombinant CYP2D6, luciferin-ME EGE luminescence; series mostly up to 11.4 µM
Method in brief: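 Human CYP2D6 (5 nM) with 30 uM Luciferin-ME EGE (at Km) in 100 mM KPO4, compound preincubated 10 min, then NADPH regeneration system for 60 min at room temperature. Luciferin read by luminescence; normalized to 1.43 uM quinidine.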

Chain of Cytochrome P450 1A2 (Homo sapiens) (P05177 whole entry, looked up): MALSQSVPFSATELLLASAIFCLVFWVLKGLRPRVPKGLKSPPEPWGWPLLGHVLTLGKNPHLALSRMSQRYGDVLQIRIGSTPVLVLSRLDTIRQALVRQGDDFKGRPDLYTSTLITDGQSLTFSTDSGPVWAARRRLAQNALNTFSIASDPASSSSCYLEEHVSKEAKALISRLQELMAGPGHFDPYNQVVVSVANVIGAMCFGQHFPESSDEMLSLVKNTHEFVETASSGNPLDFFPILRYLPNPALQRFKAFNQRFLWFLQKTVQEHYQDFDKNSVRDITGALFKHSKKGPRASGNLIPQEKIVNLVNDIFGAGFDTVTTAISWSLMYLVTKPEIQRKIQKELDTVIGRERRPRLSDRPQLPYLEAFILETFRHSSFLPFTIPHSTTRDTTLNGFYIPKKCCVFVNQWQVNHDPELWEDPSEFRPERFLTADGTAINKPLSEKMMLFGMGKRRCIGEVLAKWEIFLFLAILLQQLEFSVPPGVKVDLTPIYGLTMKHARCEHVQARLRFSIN
Chain of 3',5'-cyclic-AMP phosphodiesterase 4B (Homo sapiens) (Q07343 whole entry, looked up): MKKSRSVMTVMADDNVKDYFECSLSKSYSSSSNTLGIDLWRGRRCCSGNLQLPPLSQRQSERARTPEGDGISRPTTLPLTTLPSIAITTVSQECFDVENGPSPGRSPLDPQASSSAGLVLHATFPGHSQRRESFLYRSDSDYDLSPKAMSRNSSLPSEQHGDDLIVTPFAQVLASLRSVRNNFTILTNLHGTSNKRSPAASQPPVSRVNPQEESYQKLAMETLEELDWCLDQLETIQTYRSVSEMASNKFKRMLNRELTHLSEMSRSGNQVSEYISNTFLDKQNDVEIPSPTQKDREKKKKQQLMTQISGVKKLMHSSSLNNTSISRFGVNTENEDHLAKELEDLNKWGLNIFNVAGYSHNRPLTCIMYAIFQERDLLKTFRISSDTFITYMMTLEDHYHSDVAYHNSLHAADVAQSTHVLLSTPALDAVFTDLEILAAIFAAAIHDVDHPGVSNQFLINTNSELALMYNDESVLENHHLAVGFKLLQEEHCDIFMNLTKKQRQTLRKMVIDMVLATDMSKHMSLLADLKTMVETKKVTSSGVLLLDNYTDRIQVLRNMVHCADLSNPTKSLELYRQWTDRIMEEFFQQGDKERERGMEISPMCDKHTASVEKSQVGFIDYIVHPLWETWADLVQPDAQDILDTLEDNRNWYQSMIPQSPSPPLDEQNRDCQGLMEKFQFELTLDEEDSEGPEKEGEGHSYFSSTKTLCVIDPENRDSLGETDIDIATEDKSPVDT
Chain of Glucocorticoid receptor (Homo sapiens) (P04150 whole entry, looked up, the tested form may be a part): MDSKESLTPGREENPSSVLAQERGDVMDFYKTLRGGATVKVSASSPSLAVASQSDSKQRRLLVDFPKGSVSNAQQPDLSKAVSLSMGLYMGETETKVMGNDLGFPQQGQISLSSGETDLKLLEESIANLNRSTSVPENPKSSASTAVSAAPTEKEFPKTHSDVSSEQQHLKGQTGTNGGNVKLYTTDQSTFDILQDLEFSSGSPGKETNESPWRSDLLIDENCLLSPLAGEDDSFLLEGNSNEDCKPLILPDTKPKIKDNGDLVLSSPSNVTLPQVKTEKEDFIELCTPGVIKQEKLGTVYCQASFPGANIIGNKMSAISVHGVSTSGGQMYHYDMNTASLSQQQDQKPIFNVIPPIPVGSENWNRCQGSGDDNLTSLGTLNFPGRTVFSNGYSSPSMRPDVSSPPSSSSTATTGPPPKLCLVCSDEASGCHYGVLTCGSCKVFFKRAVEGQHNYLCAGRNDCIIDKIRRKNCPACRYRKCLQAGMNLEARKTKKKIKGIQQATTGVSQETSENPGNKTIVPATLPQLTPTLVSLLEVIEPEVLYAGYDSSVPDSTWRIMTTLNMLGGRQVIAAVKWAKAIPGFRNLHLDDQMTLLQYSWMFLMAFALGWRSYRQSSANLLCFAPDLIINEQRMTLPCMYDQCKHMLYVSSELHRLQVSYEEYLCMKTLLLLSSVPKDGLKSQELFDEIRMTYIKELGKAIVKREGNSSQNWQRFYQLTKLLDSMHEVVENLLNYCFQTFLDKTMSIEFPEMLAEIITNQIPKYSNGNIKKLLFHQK
Chain of Cytochrome P450 3A4 (Homo sapiens) (P08684 whole entry, looked up): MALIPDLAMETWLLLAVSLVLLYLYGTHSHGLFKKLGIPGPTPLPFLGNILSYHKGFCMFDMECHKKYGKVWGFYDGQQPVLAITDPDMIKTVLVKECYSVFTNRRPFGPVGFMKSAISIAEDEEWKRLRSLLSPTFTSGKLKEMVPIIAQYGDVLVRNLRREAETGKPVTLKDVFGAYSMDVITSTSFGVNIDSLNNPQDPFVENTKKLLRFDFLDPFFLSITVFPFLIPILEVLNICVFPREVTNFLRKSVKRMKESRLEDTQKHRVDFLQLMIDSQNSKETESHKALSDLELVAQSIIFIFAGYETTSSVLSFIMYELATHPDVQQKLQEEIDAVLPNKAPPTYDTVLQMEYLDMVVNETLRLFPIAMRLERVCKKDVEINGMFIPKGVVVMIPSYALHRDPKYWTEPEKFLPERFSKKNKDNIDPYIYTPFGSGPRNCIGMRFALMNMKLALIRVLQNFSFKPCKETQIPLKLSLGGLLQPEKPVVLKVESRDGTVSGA
Chain of Lysosomal acid glucosylceramidase (Homo sapiens) (P04062 whole entry, looked up): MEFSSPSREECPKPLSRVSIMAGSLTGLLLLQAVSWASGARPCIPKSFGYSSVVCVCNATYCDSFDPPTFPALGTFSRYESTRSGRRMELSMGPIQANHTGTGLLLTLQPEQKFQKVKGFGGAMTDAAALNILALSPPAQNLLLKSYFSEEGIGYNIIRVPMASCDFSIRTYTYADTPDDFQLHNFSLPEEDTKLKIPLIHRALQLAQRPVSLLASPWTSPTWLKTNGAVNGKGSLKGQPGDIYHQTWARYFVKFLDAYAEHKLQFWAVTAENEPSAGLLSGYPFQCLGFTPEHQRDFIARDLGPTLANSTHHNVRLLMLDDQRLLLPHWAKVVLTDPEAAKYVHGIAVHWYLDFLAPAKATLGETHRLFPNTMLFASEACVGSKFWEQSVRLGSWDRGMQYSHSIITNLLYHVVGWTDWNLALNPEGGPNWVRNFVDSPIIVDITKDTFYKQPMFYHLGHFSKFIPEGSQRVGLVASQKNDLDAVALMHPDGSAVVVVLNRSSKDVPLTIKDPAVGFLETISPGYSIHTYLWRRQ
Chain of Cytochrome P450 2D6 (Homo sapiens) (P10635 whole entry, looked up): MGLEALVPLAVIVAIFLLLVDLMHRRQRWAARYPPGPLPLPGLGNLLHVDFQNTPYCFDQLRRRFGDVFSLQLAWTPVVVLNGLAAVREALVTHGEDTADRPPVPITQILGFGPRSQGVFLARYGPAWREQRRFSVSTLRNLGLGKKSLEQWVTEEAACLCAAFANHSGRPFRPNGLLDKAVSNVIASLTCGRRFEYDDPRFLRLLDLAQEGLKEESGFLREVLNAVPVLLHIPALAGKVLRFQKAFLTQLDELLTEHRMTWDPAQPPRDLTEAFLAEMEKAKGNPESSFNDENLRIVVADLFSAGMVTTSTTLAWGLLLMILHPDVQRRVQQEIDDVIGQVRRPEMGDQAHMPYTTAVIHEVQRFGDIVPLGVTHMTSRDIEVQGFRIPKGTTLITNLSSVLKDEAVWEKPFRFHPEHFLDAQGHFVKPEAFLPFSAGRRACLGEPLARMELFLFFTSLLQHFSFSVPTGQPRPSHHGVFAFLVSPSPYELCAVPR

| SMILES | Potency [1] | activity change, negative = inhibition [2] | Potency [3] | activity change, negative = inhibition [4] | activity, negative = inhibition [5] | Potency [6] | Potency [7] | Potency [8] | Potency [9] | Potency [10] | Potency [11] |
| --- | --- | --- | --- | --- | --- | --- | --- | --- | --- | --- | --- |
| O=C(O)c1nc2nc(Cl)c(Cl)nc2[nH]1 | > 11.4 µM | 0.697% | inactive | -0.0714% | 2.39% | > 46 µM | > 9.22 µM | inactive | inactive | inactive | – |
| CC[C@H]1CC[C@H]2[C@@H]3CC=C4C[C@H](OC(C)=O)[C@@H](N)C[C@@]4(C)[C@H]3CC[C@@]12C | > 11.4 µM | 8.35% | inactive | 8.17% | -1.58% | > 46 µM | > 9.22 µM | inactive | inactive | inactive | – |
| COCCNc1nc(-c2ccc(C(=O)N(C)C)cc2)nc2ccccc12 | > 11.4 µM | 11.7% | 20 µM (active) | 17.9% | 1.02% | > 46 µM | > 46 µM | inactive | inactive | inactive | – |
| Cc1ccc2nc(CC(=O)c3ccc4ccccc4c3)c(=O)[nH]c2c1 | > 11.4 µM | 6.36% | 2 µM (active) | -17.8% | 12.1% | > 46 µM | > 9.22 µM | inactive | inactive | inactive | – |
| COc1c(O)ccc2c1CN1CCc3cc4c(cc3[C@@H]1C2)OCO4 | > 11.4 µM | -4.62% | 0.501 µM (active) | -25.2% | 7.58% | > 46 µM | > 9.22 µM | inactive | inactive | inactive | 0.158 µM (active) |
| O=C(O)/C=C\C(=O)Nc1ccc2c(c1)-c1ccccc1C2 | > 11.4 µM | -11.5% | 1 µM (active) | 6.68% | -8.21% | > 46 µM | > 9.22 µM | inactive | inactive | inactive | – |
| COc1ccc(C=Nc2c(O)ccc3ccccc23)cc1OC | > 11.4 µM | -0.822% | 0.251 µM (active) | 9.83% | -1.67% | > 46 µM | > 9.22 µM | inactive | inactive | inactive | – |
